We go through 31 compounds from PubChem BioAssay AID999 (SRMLSC, 2007).

Each structure is given as a SMILES string. Calls of active or inactive are those of the source.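 How the source made its calls: active means viability at or below 21.59%, 3 SD under the median of tested compounds; inactive means the rest.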

A short description of the experiment: viability loss in PTEN-deleted cells – cell-based, validation, diverse DP compound set (AID 999).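 Further: 100% = median luminescence of untreated cell control wells and 0% = no signal.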 To be noted: HCT116 PTEN-null viability, CellTiter-Glo, 60 h; at 10 µM; active compounds read low. A general note: ATP-based viability assays read luminescence as a measure of living cells.
One may read the viability as a read-out of living cells in per cent, often relative to untreated cells. For the compound `COC(=O)Nc1nc2ccc(C(=O)c3cccs3)cc2[nH]1`, the viability is 50.2% (inactive).

`CCOC(=O)c1ncn2c1CN(C)C(=O)c1cc(F)ccc1-2`: the viability was 95.3% (inactive).

`COc1ccc2cc1Oc1ccc(cc1)C[C@H]1c3c(cc4c(c3Oc3cc5c(cc3OC)CCN(C)[C@@H]5C2)OCO4)CCN1C`: the viability was 37.8% (inactive).

In the case of `CC1(C)[C@@H](O[C@H]2O[C@H](C(=O)O)[C@@H](O)[C@H](O)[C@H]2O[C@@H]2O[C@H](C(=O)O)[C@@H](O)[C@H](O)[C@H]2O)CC[C@]2(C)[C@H]3C(=O)C=C4[C@@H]5C[C@@](C)(C(=O)O)CC[C@]5(C)CC[C@@]4(C)[C@]3(C)CC[C@@H]12`, the viability is 103% (inactive).

On to `CCCCCCCCCCCCCCCC(=O)OCC(O)C1OC(=O)C(O)=C1O` (stereo unspecified), for which the viability was 101% (inactive).

Take `COc1ccc(/C=C/c2cc(OC)cc(=O)o2)cc1`: the viability is 85.2% (inactive).

In the case of `CC(C)NCC(O)COc1cccc2ccccc12` (stereo unspecified), the viability is 89.1% (inactive).

For the compound `CCN(CC)C(=S)SSC(=S)N(CC)CC`, the viability was 89.6% (inactive).

Regarding `CC1=C(/C=C/C(C)=C/C=C/C(C)=C/C=C/C=C(C)/C=C/C=C(C)/C=C/C(=O)[C@]2(C)C[C@@H](O)CC2(C)C)C(C)(C)C[C@H](O)C1`, the viability is 80.7% (inactive).

Turning to `CCC(C)CCCCC(=O)N[C@@H](CCN)C(=O)N[C@H](C(=O)N[C@@H](CCN)C(=O)N[C@H]1CCNC(=O)C([C@@H](C)O)NC(=O)[C@@H](CCN)NC(=O)[C@H](CCN)NC(=O)[C@H](CC(C)C)NC(=O)[C@@H](CC(C)C)NC(=O)[C@H](CCN)NC1=O)[C@@H](C)O` (stereo partly specified), the viability is 96% (inactive).

For `CC(=O)[C@H]1[C@H](C#N)CC2C3CC=C4C[C@@H](O)CCC4(C)C3CCC21C` (stereo partly specified), the viability is 94.8% (inactive).

In the case of `COc1ccc2cc([C@H](C)C(=O)O)ccc2c1`, the viability was 85.6% (inactive).

Take `CC1(C)OC2CC(=O)OCC23C1CC(=O)C1(C)C3CC[C@@]2(C)[C@H](c3ccoc3)OC(=O)C3OC312` (stereo partly specified): the viability was 97.3% (inactive).

Consider `CN1CCN(C2Cc3ccccc3Sc3ccc(S)cc32)CC1` (stereo unspecified), for which the viability is 50.3% (inactive).

For `O=C(O)c1cc([N+](=O)[O-])ccc1NCCCc1ccccc1`, the viability is 94.2% (inactive).

`Nc1c2c(nc3ccccc13)CCCC2`: the viability was 107% (inactive).

Consider `COc1ccc(CCN2CCC(Nc3nc4ccccc4n3Cc3ccc(F)cc3)CC2)cc1`, for which the viability was 16.6% (active).

On to `CCn1cc(C(=O)O)c(=O)c2ccc(C)nc21`, for which the viability is 98.4% (inactive).

Take `CN1C2CCC1CC(OC(=O)C(CO)c1ccccc1)C2` (stereo unspecified): the viability was 94.2% (inactive).

Consider `O=C(c1ccc(F)cc1)C1CCN(CCn2c(=O)[nH]c3ccccc3c2=O)CC1`, for which the viability is 94.8% (inactive).

For the compound `COc1ccc(Cl)cc1C(=O)NCCc1ccc(S(=O)(=O)NC(=O)NC2CCCCC2)cc1`, the viability was 107% (inactive).

Take `CC1=C(/C=C/C(C)=C/C=C/C(C)=C/C(=O)O)C(C)(C)CCC1`: the viability was 93.7% (inactive).

For `CC1(C)CCC[C@@](C)([C@H]2CC[C@]3(C)[C@@H]2[C@H](O)C[C@@H]2[C@@]4(C)CC[C@H](O)C(C)(C)[C@@H]4[C@@H](O)C[C@]23C)O1`, the viability is 100% (inactive).

With `O=C(c1ccccc1)c1ccccc1`, the viability was 100% (inactive).

With `COc1cc(CNC(=O)CCCC/C=C/C(C)C)ccc1O`, the viability is 99.3% (inactive).

For `C[C@@H]1C[C@@H]([C@@H](C)CC2CC(=O)NC(=O)C2)C(=O)[C@@H](C)C1`, the viability is 30.2% (inactive).

As for `CC[N+](CC)(CC)CC(=O)Nc1c(C)cccc1C`, the viability was 105% (inactive).

As to `CCOC(=O)C(C)(C)Oc1ccc(Cl)cc1`, the viability was 100% (inactive).

`COc1ccc(CCN(C)CCCN2CCc3cc(OC)c(OC)cc3CC2=O)cc1OC`: the viability is 97.1% (inactive).

For `Cc1ccc(Cl)c(Nc2ccccc2C(=O)O)c1Cl`, the viability was 98.1% (inactive).

Take `CC1COC2=C1C(=O)C(=O)c1c2ccc2c1CCCC2(C)C` (stereo unspecified): the viability was 17.8% (active).
